Records with an inconclusive call do not appear. Calls of active or inactive are those of the source. Unless noted, calls follow the shape of the dose curve; as a rule, active = well fitted curve in either direction with a large enough effect (not every such curve was filed as active); inconclusive = small, poorly fitted or top-dose-only effect, or another doubt; inactive = flat fitted curve, though single readings scatter. Residues, ends and D or L forms follow the SMILES beside them.
Legend:
[1] = target: Lysosomal acid glucosylceramidase (Homo sapiens) (UniProt P04062); assay: Glucocerebrosidase-p2 (AID 348; in the data active = potency below about 10 µM; also: potency is read from the fitted curve at half-maximal effect); details: purified GBA, blue fluorogenic substrate, 40 min
Chain of Lysosomal acid glucosylceramidase (Homo sapiens) (P04062 whole entry, looked up): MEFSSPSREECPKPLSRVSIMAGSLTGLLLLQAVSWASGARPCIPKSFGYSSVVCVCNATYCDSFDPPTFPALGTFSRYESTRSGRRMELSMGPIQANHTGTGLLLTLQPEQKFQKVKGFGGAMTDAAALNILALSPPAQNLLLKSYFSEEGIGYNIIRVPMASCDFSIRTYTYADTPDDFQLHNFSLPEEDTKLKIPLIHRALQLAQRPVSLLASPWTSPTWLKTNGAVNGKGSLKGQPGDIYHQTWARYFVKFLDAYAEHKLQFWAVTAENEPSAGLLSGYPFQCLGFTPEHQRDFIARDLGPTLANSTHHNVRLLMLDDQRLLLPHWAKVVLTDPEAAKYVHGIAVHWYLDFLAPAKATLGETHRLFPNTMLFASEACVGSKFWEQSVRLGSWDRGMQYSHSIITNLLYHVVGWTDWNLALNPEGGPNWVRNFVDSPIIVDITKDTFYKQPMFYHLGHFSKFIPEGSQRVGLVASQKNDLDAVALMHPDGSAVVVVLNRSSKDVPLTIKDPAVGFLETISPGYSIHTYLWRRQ
Procedure, shortened: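 Normal human glucocerebrosidase (0.2 nM) with blue fluorogenic substrate (80 uM final) in citrate/phosphate pH 5.9 with 10mM sodium taurocholate, 0.01% tween-20; 40 min RT, NaOH/glycine stop; fluorescence Ex 365/Em 440; AC50 from a titration from 0.6 nM upwards.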

[2] = AP1 Signaling Pathway (AID 357); details: ME-180 AP-1-bla reporter, EGF-induced, beta-lactamase ratio, 5 h; at 7.69 µM (top of the series) unless noted;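 also: ME-180 reporter cells stimulated with EGF at its EC50 level; % is scaled to controls: 0 for no effect and ±100 for the full control effect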
Procedure, shortened: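 Beta-lactamase reporter under AP-1 response element, ME-180 background. Stimulus: EC50 EGF. Compound exposure 5 h, 37 °C. Detection: CCF4, 2.5 h RT, 460/530 nm. Values: AC50 from titration.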

[3] = Stat Signaling Pathway (AID 446); details: ME-180 (cervical carcinoma) SIE beta-lactamase reporter, IL-6 stimulated, 5 h; at 7.69 µM (top of the series) unless noted;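 also: ME-180 cervical cancer cells given 40 pM IL-6 alongside compound; SIE-controlled beta-lactamase reporter measured as 460/530 nm FRET emission ratio; % is scaled to controls: 0 for no effect and ±100 for the full control effect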
Procedure, shortened: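 Normalization used AC90 stimulation (300 pM IL-6) and AC90 inhibition (125 nM pan-JAK inhibitor at 40 pM IL-6). The underlying signal is SIE-driven beta-lactamase in ME-180 cells after 5 h IL-6 exposure with compound.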

[4] = target: Glucocorticoid receptor (Homo sapiens) (UniProt P04150); assay: GR-GFP Redistribution (AID 450;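 active = compounds whose dose series gives a full or clear partial fitted curve of increased nuclear translocation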; also: potency is read from the fitted curve at half-maximal effect); details: U2OS GR-GFP nuclear translocation, laser cytometry, 2 h
Chain of Glucocorticoid receptor (Homo sapiens) (P04150 whole entry, looked up, the tested form may be a part): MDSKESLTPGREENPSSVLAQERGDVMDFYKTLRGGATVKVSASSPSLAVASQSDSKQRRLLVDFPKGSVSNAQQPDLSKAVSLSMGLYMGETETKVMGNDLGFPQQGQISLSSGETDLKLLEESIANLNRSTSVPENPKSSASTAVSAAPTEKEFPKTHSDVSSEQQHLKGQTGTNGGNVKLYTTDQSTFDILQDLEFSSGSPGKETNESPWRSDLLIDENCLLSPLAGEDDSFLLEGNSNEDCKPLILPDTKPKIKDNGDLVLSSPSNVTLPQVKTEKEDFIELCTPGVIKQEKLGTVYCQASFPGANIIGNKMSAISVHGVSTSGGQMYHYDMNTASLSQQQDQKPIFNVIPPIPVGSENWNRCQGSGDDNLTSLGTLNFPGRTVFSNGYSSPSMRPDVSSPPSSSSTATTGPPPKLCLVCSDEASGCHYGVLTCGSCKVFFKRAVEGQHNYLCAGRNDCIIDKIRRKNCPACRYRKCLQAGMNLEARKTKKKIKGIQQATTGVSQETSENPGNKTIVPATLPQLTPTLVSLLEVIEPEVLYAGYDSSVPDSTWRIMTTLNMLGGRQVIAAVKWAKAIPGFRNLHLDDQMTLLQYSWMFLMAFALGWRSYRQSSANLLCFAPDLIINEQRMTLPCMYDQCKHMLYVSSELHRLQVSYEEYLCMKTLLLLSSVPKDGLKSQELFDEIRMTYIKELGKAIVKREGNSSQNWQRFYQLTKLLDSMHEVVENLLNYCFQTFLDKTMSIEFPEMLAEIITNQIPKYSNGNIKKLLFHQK

[5] = target: Glucocorticoid receptor (Homo sapiens) (UniProt P04150); assay: GR-EFC Redistribution (AID 451; calls by dose curve; also: potency is read from the fitted curve at half-maximal effect); details: CHO-K1 GR-EFC translocation, beta-gal luminescence, 2 h
Procedure, shortened: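 CHO-K1 cells stably expressing nuclear-localized β-gal enzyme acceptor and GR fused C-terminally to the enzyme donor fragment; ligand-driven nuclear translocation restores β-gal by complementation. Compounds titrated up to 46 uM final, 2 h at 37 °C; luminescence read.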

[6] = target: Mitogen-activated protein kinase 10 (Mus musculus) (UniProt Q61831); assay: JNK3 AlphaScreen Assay (AID 530); details: JNK3 lysate, c-Jun phosphorylation; series mostly up to 11.4 µM;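 also: kinase came from lysate of stimulated human HepG2 cells; signal reports phosphorylation of biotinylated GST-cJun 1-79 at Ser73 with 10 µM ATP; % is scaled to controls: 0 for no effect and ±100 for the full control effect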
Procedure, shortened: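 Phosphorylation of biotinylated GST-cJun(1-79) at Ser73 is measured by AlphaScreen proximity luminescence. Enzyme is JNK3 in HepG2 lysates activated with interleukin-1beta and tumor necrosis factor alpha; ATP is 10 uM final.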

[7] = target: 3',5'-cyclic-AMP phosphodiesterase 4B (Homo sapiens) (UniProt Q07343); assay: qHTS Assay for Inhibitors of PDE-IV (AID 607; active = well fitted activation curve with a large enough effect in the main read-out, with a control signal flat, not every such curve was filed as active; also: % of control where 0% means no effect); details: HEK293 ACTOne CNG channel cells, membrane potential fluorescence; series mostly up to 22.9 µM
Chain of 3',5'-cyclic-AMP phosphodiesterase 4B (Homo sapiens) (Q07343 whole entry, looked up): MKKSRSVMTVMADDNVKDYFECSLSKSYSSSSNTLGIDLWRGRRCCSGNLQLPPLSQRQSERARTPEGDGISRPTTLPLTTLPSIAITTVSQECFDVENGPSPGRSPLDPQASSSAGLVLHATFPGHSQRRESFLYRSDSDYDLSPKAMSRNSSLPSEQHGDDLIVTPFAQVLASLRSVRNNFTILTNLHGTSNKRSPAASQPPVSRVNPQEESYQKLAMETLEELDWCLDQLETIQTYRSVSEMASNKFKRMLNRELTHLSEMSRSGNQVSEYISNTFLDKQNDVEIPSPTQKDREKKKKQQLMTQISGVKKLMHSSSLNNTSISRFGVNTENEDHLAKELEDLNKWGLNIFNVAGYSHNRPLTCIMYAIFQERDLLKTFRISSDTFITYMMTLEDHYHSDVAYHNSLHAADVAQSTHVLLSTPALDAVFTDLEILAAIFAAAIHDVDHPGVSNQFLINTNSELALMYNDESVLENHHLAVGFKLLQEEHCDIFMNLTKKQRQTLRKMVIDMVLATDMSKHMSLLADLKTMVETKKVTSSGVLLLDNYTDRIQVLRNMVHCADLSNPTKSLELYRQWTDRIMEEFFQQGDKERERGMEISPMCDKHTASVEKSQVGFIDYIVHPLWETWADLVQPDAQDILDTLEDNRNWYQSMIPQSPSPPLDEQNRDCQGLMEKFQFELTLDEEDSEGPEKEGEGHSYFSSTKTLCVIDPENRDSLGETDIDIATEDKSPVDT
Procedure, shortened: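 HEK293 ACTOne cells with CNG channel (1000/well), endogenous PDE4; membrane potential dye, compounds up to 22.9 uM final. Fluorescence Ex 535/Em 590; RO 20-1724 (100 uM final) as reference.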

C[C@@H](NC(=O)C1(N)CCCC1)C(=O)O (HELM PEPTIDE1{[NC1(C(=O)[*:2])CCCC1].[dA]}$$$$V2.0)
inactive: Potency [1] > 11.4 µM | activity change, negative = inhibition [2] 5.64% | activity, negative = inhibition [3] 6.26% | Potency [4] > 46 µM | Potency [5] > 9.22 µM | Potency [6] | Potency [7]

CC(C)(C)C1CCC2(CC1)CCN(CCCN1CCOCC1)CC2
inactive: Potency [1] > 11.4 µM | activity change, negative = inhibition [2] 11.9% | activity, negative = inhibition [3] -3.69% | Potency [4] > 46 µM | Potency [5] > 9.22 µM | Potency [6]

C[C@H](OP(=O)(O)O)[C@H](N)C(=O)O
inactive: Potency [1] > 11.4 µM | activity change, negative = inhibition [2] 0.907% | activity, negative = inhibition [3] -1.55% | Potency [4] > 46 µM | Potency [5] > 9.22 µM | Potency [6] | Potency [7]

O=C1C[C@H]2OCC=C3CN4CC[C@@]5(C(=O)O)[C@H](N1)[C@H]2[C@H]3C[C@H]45
inactive: Potency [1] > 11.4 µM | activity change, negative = inhibition [2] 1.86% | activity, negative = inhibition [3] -5.3% | Potency [4] > 46 µM | Potency [5] > 9.22 µM | Potency [6] | Potency [7]

Clc1ccc(CSCc2ccc(Cl)cc2Cl)c(Cl)c1
inactive: Potency [1] > 11.4 µM | activity change, negative = inhibition [2] -7.04% | activity, negative = inhibition [3] 1.58% | Potency [4] > 46 µM | Potency [5] > 9.22 µM | Potency [6] | Potency [7]

NCCNC[C@H](O)CO
inactive: Potency [1] > 11.4 µM | activity change, negative = inhibition [2] -9.92% | activity, negative = inhibition [3] 3.6% | Potency [4] > 46 µM | Potency [5] > 9.22 µM | Potency [6] | Potency [7]

C[C@@]12C[C@H](O)[C@@H]3[C@H](CCC4=CC(=O)CC[C@]43C)[C@H]1CC[C@@H]2c1csc(-c2ccccc2)n1
inactive: Potency [1] > 11.4 µM | activity change, negative = inhibition [2] -1.5% | activity, negative = inhibition [3] -6.13% | Potency [4] > 46 µM | Potency [5] > 9.22 µM | Potency [6] | Potency [7]

Nc1ncnc2nc(-c3ccc(C[P+](c4ccccc4)(c4ccccc4)c4ccccc4)cc3)[nH]c12
inactive: Potency [1] > 11.4 µM | activity change, negative = inhibition [2] 3.32% | activity, negative = inhibition [3] 1.06% | Potency [4] > 46 µM | Potency [5] > 9.22 µM | Potency [6] | Potency [7]

O=C1c2ccccc2C(=O)c2c(NC(=O)c3ccc4c5c(ncnc35)-c3ccccc3C4=O)cccc21
inactive: Potency [1] > 11.4 µM | activity change, negative = inhibition [2] 5.12% | activity, negative = inhibition [3] 0.00925% | Potency [4] > 46 µM | Potency [5] > 9.22 µM | Potency [6] | Potency [7]
